This is part of a sample that, as a whole, favours compounds with a hit. Of some 79,000 tested, about 15% had one in any assay. The source made the active and inactive calls. No stated cut-off is given here; in the data, active means growth inhibition above about 70%; inactive means the rest.
How the values were obtained:
[1] = NCI Yeast Anticancer Drug Screen. Data for the rad52 strain (AID 147);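 further: 0% = growth of vehicle-treated control cultures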; settings: S. cerevisiae rad52 mutant growth inhibition, active compounds read high
Outline: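 Read-out: growth inhibition versus vehicle-treated controls. Cells were a DNA repair-deficient yeast strain treated with compounds.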

[2] = NCI Yeast Anticancer Drug Screen. Data for the wt1 strain (AID 149);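 further: 0% = growth of vehicle-treated wt1 cultures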; settings: S. cerevisiae wt1 strain (SPY 50644) growth inhibition, active compounds read high
Outline: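 Vehicle-normalised growth inhibition; strain wt1; compound exposure.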

[3] = NCI Yeast Anticancer Drug Screen. Data for the rad50EPP+ strain (AID 151);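 further: 0% = growth of vehicle-treated control cultures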; settings: S. cerevisiae rad50 mutant strain, active compounds read high
Outline: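 Growth inhibition read against vehicle controls in rad50EPP+ yeast, a strain altered in DNA damage repair, after compound exposure.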

[4] = NCI Yeast Anticancer Drug Screen. Data for the mgt1 strain (AID 153); settings: S. cerevisiae mgt1 mutant growth inhibition, active compounds read high
Outline: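 mgt1 yeast grown with test compound; read-out is growth inhibition versus vehicle-treated cultures.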

[5] = NCI Yeast Anticancer Drug Screen. Data for the rad50 strain (AID 155);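 further: 0% = growth of vehicle-only cultures of the same strain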; settings: S. cerevisiae rad50 strain growth inhibition, active compounds read high
Outline: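 A DNA repair-deficient yeast mutant serves as the test organism; compound-induced growth inhibition is calculated against vehicle-treated cells.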

[6] = NCI Yeast Anticancer Drug Screen. Data for the mec2-1 strain (AID 157); settings: S. cerevisiae mec2-1 strain, active compounds read high
Outline: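 Yeast mec2-1 mutant treated with compound. Readout: growth inhibition vs vehicle controls.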

[7] = NCI Yeast Anticancer Drug Screen. Data for the rad14 strain (AID 159);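 further: 0% = growth of vehicle-treated control cultures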; settings: S. cerevisiae rad14 strain growth inhibition, active compounds read high
Outline: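 Vehicle-treated cultures served as the baseline for growth inhibition of a DNA repair-mutant yeast strain exposed to each compound.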

[8] = NCI Yeast Anticancer Drug Screen. Data for the sgs1 mgt1 strain (AID 161);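 further: 0% = growth of cultures given vehicle only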; settings: S. cerevisiae sgs1 mgt1 strain, active compounds read high
Outline: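 Mutant yeast exposed to compound; growth scored against vehicle-only wells.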

[9] = NCI Yeast Anticancer Drug Screen. Data for the cln2 rad14 strain (AID 165);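 further: 0% = growth equal to vehicle treated cultures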; settings: S. cerevisiae cln2 rad14 strain, active compounds read high
Outline: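 cln2 rad14 yeast strain; compound exposure; growth inhibition read vs vehicle controls.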

[10] = NCI Yeast Anticancer Drug Screen. Data for the bub3 strain (AID 167); settings: S. cerevisiae bub3 mutant strain, active compounds read high
Outline: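 Inhibition values come from growth of compound-treated mutant yeast normalised to vehicle-treated controls.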

[11] = NCI Yeast Anticancer Drug Screen. Data for the wt2 strain (AID 169);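 further: 0% = growth of vehicle-treated yeast cultures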; settings: S. cerevisiae wt2 strain growth inhibition, active compounds read high
Outline: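 Read-out: growth inhibition versus vehicle-treated control cultures after compound exposure of the yeast strain.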

[12] = NCI Yeast Anticancer Drug Screen. Data for the mlh1 strain (AID 171);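 further: 0% = growth of vehicle-treated control cultures of the same strain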; settings: S. cerevisiae mlh1 strain growth inhibition, active compounds read high
Outline: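 Read-out: growth inhibition versus vehicle controls. Strain: engineered yeast with a defined DNA repair or cell cycle defect, compound-treated.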

[13] = NCI Yeast Anticancer Drug Screen. Data for the sgs1 strain (AID 173);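 further: 0% = growth of vehicle-only control cultures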; settings: S. cerevisiae sgs1 mutant, active compounds read high
Outline: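 Read-out: yeast growth inhibition relative to vehicle controls, following compound exposure of a strain with a defined DNA repair/cell cycle alteration.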

[14] = NCI Yeast Anticancer Drug Screen. Data for the mlh1 rad18 strain (AID 175); settings: S. cerevisiae mlh1 rad18 strain growth inhibition, active compounds read high
Outline: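 Yeast w/ defined DNA-repair lesions; compound exposure; growth vs vehicle controls → % inhibition.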

[15] = NCI Yeast Anticancer Drug Screen. Data for the rad18 strain (AID 177); settings: S. cerevisiae rad18 mutant growth inhibition, active compounds read high
Outline: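 Readout: growth inhibition vs vehicle controls. Cells: genetically altered yeast strain, DNA repair defect.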

[16] = at 5.0 µM (retest, dose inferred, filed as 0.5)
[17] = at 50.0 µM (retest, dose inferred, filed as 5.0)

Measured: growth inhibition

O=[N+]([O-])c1ccc2c(c1)/C(=N/N=C1c3ccccc3Cc3ccccc31)c1cc([N+](=O)[O-])cc([N+](=O)[O-])c1-2
active: [1]; at 11.0 µM 91% | [1]; at 33.0 µM 98% | [1]; at 100.0 µM 96% | [2]; at 11.0 µM 99% | [2]; at 33.0 µM 99% | [2]; at 100.0 µM 97% | [3]; at 3.7 µM 86% | [3]; at 11.0 µM 99% | [3]; at 33.0 µM 97% | [3]; at 100.0 µM 94% | [4]; at 3.7 µM 74% | [4]; at 11.0 µM 99% | [4]; at 33.0 µM 98% | [4]; at 100.0 µM 93% | [5]; at 11.0 µM 96% | [5]; at 33.0 µM 98% | [5]; [17] 96% | [5]; at 50.0 µM 82.7% | [5]; at 100.0 µM 94% | [6]; at 3.7 µM 78% | [6]; at 11.0 µM 99% | [6]; at 33.0 µM 98% | [6]; [17] 96% | [6]; at 50.0 µM 81.5% | [6]; at 100.0 µM 95% | [7]; at 11.0 µM 98% | [7]; at 33.0 µM 99% | [7]; at 100.0 µM 95% | [8]; [16] 75% | [8]; [17] 98% | [8]; at 50.0 µM 89.2% | [9]; [17] 97% | [9]; at 50.0 µM 85.8% | [10]; at 11.0 µM 99% | [10]; at 33.0 µM 98% | [10]; [17] 98% | [10]; at 50.0 µM 85.9% | [10]; at 100.0 µM 91% | [11]; at 11.0 µM 98% | [11]; at 33.0 µM 98% | [11]; at 100.0 µM 94% | [12]; at 11.0 µM 99% | [12]; at 33.0 µM 98% | [12]; at 100.0 µM 93% | [13]; at 11.0 µM 99% | [13]; at 33.0 µM 99% | [13]; at 100.0 µM 95% | [14]; [17] 96% | [14]; at 50.0 µM 82.5% | [15]; at 3.7 µM 81% | [15]; at 11.0 µM 97% | [15]; at 33.0 µM 97% | [15]; at 100.0 µM 94%
inactive: [1]; at 1.2 µM 9% | [1]; at 3.7 µM 32% | [2]; at 1.2 µM -19% | [2]; at 3.7 µM 21% | [3]; at 1.2 µM -7% | [4]; at 1.2 µM 16% | [5]; at 1.2 µM -10% | [5]; at 3.7 µM 60% | [5]; [16] 9% | [6]; at 1.2 µM 16% | [6]; [16] 24% | [7]; at 1.2 µM 16% | [7]; at 3.7 µM 53% | [9]; [16] 25% | [10]; at 1.2 µM 4% | [10]; at 3.7 µM 57% | [10]; [16] 63% | [11]; at 1.2 µM 15% | [11]; at 3.7 µM 41% | [12]; at 1.2 µM 15% | [12]; at 3.7 µM 50% | [13]; at 1.2 µM 18% | [13]; at 3.7 µM 64% | [14]; [16] 27% | [15]; at 1.2 µM 50%

COc1ccc(C/C=N/Nc2ccc([N+](=O)[O-])cc2)cc1OC
active: [5]; [17] 97% | [5]; at 50.0 µM 98.1% | [6]; [17] 98% | [6]; at 50.0 µM 97.3% | [8]; [17] 97% | [8]; at 50.0 µM 97.5% | [9]; [17] 89% | [10]; [17] 97% | [10]; at 50.0 µM 98.2% | [13]; at 100.0 µM 73% | [14]; [17] 98% | [14]; at 50.0 µM 97.8%
inactive: [1]; at 1.2 µM 8% | [1]; at 3.7 µM 12% | [1]; at 11.0 µM 18% | [1]; at 33.0 µM 39% | [1]; at 100.0 µM 42% | [2]; at 1.2 µM 4% | [2]; at 3.7 µM 2% | [2]; at 11.0 µM 5% | [2]; at 33.0 µM -1% | [2]; at 100.0 µM 2% | [3]; at 1.2 µM 15% | [3]; at 3.7 µM 29% | [3]; at 11.0 µM 33% | [3]; at 33.0 µM 35% | [3]; at 100.0 µM 51% | [4]; at 1.2 µM 2% | [4]; at 3.7 µM 12% | [4]; at 11.0 µM 9% | [4]; at 33.0 µM 4% | [4]; at 100.0 µM 23% | [5]; at 1.2 µM 27% | [5]; at 3.7 µM 36% | [5]; [16] 9% | [5]; at 11.0 µM 28% | [5]; at 33.0 µM 56% | [5]; at 100.0 µM 66% | [6]; at 1.2 µM 1% | [6]; at 3.7 µM 3% | [6]; [16] 16% | [6]; at 11.0 µM 4% | [6]; at 33.0 µM 1% | [6]; at 100.0 µM 6% | [7]; at 1.2 µM 3% | [7]; at 3.7 µM 12% | [7]; at 11.0 µM 23% | [7]; at 33.0 µM 25% | [7]; at 100.0 µM 30% | [8]; [16] 9% | [9]; [16] -3% | [9]; at 50.0 µM 54.4% | [10]; at 1.2 µM 3% | [10]; at 3.7 µM 2% | [10]; [16] 12% | [10]; at 11.0 µM 8% | [10]; at 33.0 µM 13% | [10]; at 100.0 µM 23% | [11]; at 1.2 µM -2% | [11]; at 3.7 µM -1% | [11]; at 11.0 µM 5% | [11]; at 33.0 µM 5% | [11]; at 100.0 µM -3% | [12]; at 1.2 µM -1% | [12]; at 3.7 µM 6% | [12]; at 11.0 µM 9% | [12]; at 33.0 µM 11% | [12]; at 100.0 µM 31% | [13]; at 1.2 µM -17% | [13]; at 3.7 µM -24% | [13]; at 11.0 µM -8% | [13]; at 33.0 µM 48% | [14]; [16] 7% | [15]; at 1.2 µM 15% | [15]; at 3.7 µM 43% | [15]; at 11.0 µM 26% | [15]; at 33.0 µM 20% | [15]; at 100.0 µM 56%

Cc1ccc2c(c1)C1(SC(C)C(=O)N1c1ccc(Cl)cc1)C(=O)N2 (stereo unspecified)
inactive: [1]; at 1.2 µM 0% | [1]; at 3.7 µM 4% | [1]; at 11.0 µM 16% | [2]; at 1.2 µM 0% | [2]; at 3.7 µM 5% | [2]; at 11.0 µM 4% | [2]; at 33.0 µM 55% | [3]; at 1.2 µM -2% | [3]; at 3.7 µM -1% | [3]; at 11.0 µM 1% | [3]; at 33.0 µM -2% | [3]; at 100.0 µM -3% | [4]; at 1.2 µM -5% | [4]; at 3.7 µM -6% | [4]; at 11.0 µM 3% | [5]; at 1.2 µM -2% | [5]; at 3.7 µM 1% | [5]; [16] 12% | [5]; at 11.0 µM 9% | [6]; at 1.2 µM -2% | [6]; at 3.7 µM 5%
active: [1]; at 33.0 µM 96% | [1]; at 100.0 µM 99% | [2]; at 100.0 µM 99% | [4]; at 33.0 µM 94% | [4]; at 100.0 µM 99% | [5]; at 33.0 µM 94% | [5]; [17] 97% | [5]; at 50.0 µM 98.8% | [5]; at 100.0 µM 99%
